Measurements taken from PubChem BioAssay (NCI).
The panel holds about 83,000 compounds, 20% with a hit somewhere; the sample as a whole holds those more often.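 Compound tested at a single concentration for 48 hours in 96-well plates; a percent growth value below 10 was scored as active.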 Unmarked numbers belong to inactive results. Calls of active or inactive are those of the source.

Key:
Assay in all cases: NCI-60 one-dose screen, 48 h (100 = growth as untreated, 0 = no growth, -100 = all killed)
Details in all cases: 10 µM
NCI-H23 lung = test system: NCI-H23 lung
NCI-H226 lung = test system: NCI-H226 lung
NCI-H322M lung = test system: NCI-H322M lung
HOP-62 NSCLC = test system: HOP-62 NSCLC
NCI-H460 lung = test system: NCI-H460 lung
HOP-92 NSCLC = test system: HOP-92 NSCLC
NCI-H522 lung = test system: NCI-H522 lung
A549/ATCC NSCLC = test system: A549/ATCC NSCLC
786-0 renal = test system: 786-0 renal
COLO 205 colon = test system: COLO 205 colon
DU-145 prostate = test system: DU-145 prostate
K-562 leukemia = test system: K-562 leukemia
MALME-3M melanoma = test system: MALME-3M melanoma
MDA-MB-231 breast = test system: MDA-MB-231 breast
SF-268 CNS = test system: SF-268 CNS
SF-295 CNS = test system: SF-295 CNS
SF-539 CNS = test system: SF-539 CNS
UACC-257 melanoma = test system: UACC-257 melanoma
M14 melanoma = test system: M14 melanoma

SMILES | growth (NCI-H23 lung) | growth (NCI-H226 lung) | growth (NCI-H322M lung) | growth (HOP-62 NSCLC) | growth (NCI-H460 lung) | growth (HOP-92 NSCLC) | growth (NCI-H522 lung) | growth (A549/ATCC NSCLC) | growth (786-0 renal) | growth (COLO 205 colon) | growth (DU-145 prostate) | growth (K-562 leukemia) | growth (MALME-3M melanoma) | growth (MDA-MB-231 breast) | growth (SF-268 CNS) | growth (SF-295 CNS) | growth (SF-539 CNS) | growth (UACC-257 melanoma) | growth (M14 melanoma)
CC1(c2ccccc2)NC(=O)N(CC(=O)Nc2ccc(C(=O)/C=C/c3ccccc3)cc2)C1=O (centres undefined) | 65.5% | 45.7% | 90.2% | 85.9% | 69.4% | 50.7% | 71.4% | 44.3% | 42.6% | 76.4% | 62.1% | 22.4% | 77.6% | 67.7% | 52.2% | 50.9% | 43.3% | 63.5% | 48.2%
COC1=C[C@]23CCC(=O)N2CCc2cc4c(cc2[C@@H]3[C@@H]1OC(=O)CCCC(C)C)OCO4 | 53.2% | 23.3% | 108% | 70.5% | 17.4% | 95.6% | -2.41% (active) | 49.9% | 80.5% | 68% | 84.2% | 17.6% | 4.86% (active) | 98.5% | 133% | 69.9% | 11.3% | 78.9% | 57.1%
CC(=O)C1=C(C)NC(SCC(=O)Nc2ccc(S(=O)(=O)Nc3cc(C)on3)cc2)=NC1c1ccccc1 (centres undefined) | 102% | 117% | 102% | 105% | 98.3% | 132% | 100% | 99.1% | 102% | 122% | 109% | 104% | 100% | 110% | 107% | 106% | 101% | 103% | 108%
O=C(Nc1ccc(Cl)c([N+](=O)[O-])c1)Nc1ccc(Cl)c([N+](=O)[O-])c1 | -14.3% (active) | -4.77% (active) | 27.7% | 30.5% | 9.48% (active) | -34.2% (active) | 28.1% | 26.1% | 10.7% | 2.69% (active) | 18.4% | 19.8% | -11.2% (active) | 17.5% | 18% | 0.239% (active) | 11.4% | 36.9% | 18.6%
Nc1nc(Nc2ccc(Cl)cc2)nn1Cc1cccc(Br)c1 | 31.7% | 41.5% | 44.7% | 52.5% | 17.9% | -9.09% (active) | 27.6% | 45% | 37.4% | 24.7% | 53.3% | 20.5% | 50.6% | 42.6% | 40.7% | 44.7% | 37.8% | 58.2% | 35.8%
CCOC(=O)C1=C(N)N(c2ccc(C)cc2)C2=C(C(=O)CC(C)(C)C2)C1c1ccccc1OC (centres undefined) | 109% | 99.7% | 93.4% | 106% | 111% | 117% | 97.6% | 107% | 99.6% | 134% | 107% | 98.4% | 93.4% | 95.5% | 100% | 91% | 101% | 104% | 112%
COc1cc(/C=C/C(=O)c2ccc(NC(=O)CN3C(=O)NC(C)(c4ccccc4)C3=O)cc2)cc(OC)c1OC (centres undefined) | 15.6% | 1.44% (active) | 56.5% | 33.3% | 2.48% (active) | 85% | 32.8% | 18.5% | 27.5% | 11.9% | 12.4% | 16% | 69.5% | 26.5% | 23% | 46.7% | -50.4% (active) | 52.6% | 46.8%
CN1CCN(Cc2ccc(NC(=O)c3cncc(C#Cc4cnc5ccc(N[C@H]6CCOC6)nn45)c3)cc2C(F)(F)F)CC1 | -80.4% (active) | -89.1% (active) | -95.3% (active) | -80% (active) | -76.1% (active) | -79.4% (active) | -69.1% (active) | -59.9% (active) | -75.6% (active) | -79.6% (active) | -99.9% (active) | 0.651% (active) | -97.3% (active) | -92.4% (active) | -74.5% (active) | -98.4% (active) | -99.7% (active) | -84.1% (active) | -82% (active)
Cc1ccc(C(=O)NNC(=O)CSc2nc3ccccc3c(=O)[nH]2)cc1 | 98.5% | 92.4% | 99.2% | 98.8% | 108% | 90.6% | 106% | 111% | 95.2% | 97.8% | 105% | 97.6% | 91.7% | 91.1% | 101% | 96.3% | 98.7% | 105% | 108%
Nc1nc(Nc2ccc(Cl)cc2)n(Cc2cccc(Br)c2)n1 | -37.9% (active) | -12.6% (active) | 11.8% | -30.4% (active) | -65.9% (active) | -49.5% (active) | -46.2% (active) | 8.74% (active) | -46.8% (active) | -68.8% (active) | 12.1% | 7.99% (active) | -53.2% (active) | -68.7% (active) | -27.4% (active) | -63.2% (active) | -86.6% (active) | -15.6% (active) | -48.8% (active)
CN1C/C(=C\c2ccc(O)cc2O)c2[o+]c3cc(O)ccc3cc2C1 | 56.6% | 56.3% | 88% | 77.8% | 35.8% | 58.8% | -0.58% (active) | 99.5% | 41.7% | 58.3% | 78.7% | 34.9% | 26.5% | 14.2% | 70% | 92.5% | -8.51% (active) | 58.5% | 55.2%
CN(C)c1ccc(/C=C/c2nc3ccccc3c(=O)n2CC(=O)Nc2ccccc2)cc1 | 58.8% | -6.92% (active) | 48.6% | 37.3% | 16.8% | 15.3% | 48.7% | 33.6% | 20.1% | 69.6% | 42.1% | 55.6% | 15.7% | 33.4% | 57.3% | 35.5% | -26.8% (active) | 60.4% | 81.4%
CN(C)c1ccc(/C=C/C(=O)c2ccc(NC(=O)CN3C(=O)NC(C)(c4ccccc4)C3=O)cc2)cc1 (centres undefined) | 66% | 53.2% | 88.8% | 88.9% | 73.7% | 65.3% | 78.3% | 56.5% | 29.8% | 110% | 75.3% | 27.9% | 80.3% | 68.1% | 57.9% | 54.9% | 55.2% | 62.9% | 51.5%
CN(C)c1ccc(/C=C/c2nc3ccccc3c(=O)n2CC(=O)Nc2ccc(Cl)cc2)cc1 | 67.2% | 2.45% (active) | 61.7% | 25.4% | 44.6% | -13.6% (active) | 77.9% | 43.8% | 27.8% | 57.3% | 36.7% | 68.7% | 15.5% | 35.1% | 58.5% | 27.9% | -63.6% (active) | 78.7% | 65.2%
COc1cc(/C=C/C(=O)c2ccc(F)cc2)ccc1Oc1nc(Nc2ccc(F)cc2)nc(N(C)C)n1 | 66.8% | 53.7% | 79.1% | 93.5% | 69.6% | 65.6% | 62.3% | 74.1% | 71% | 118% | 78.4% | 25.7% | 84.4% | 59.4% | 54.8% | 53.1% | 77.5% | 47.7% | 68.6%
N#Cc1ccc(-c2nn(-c3ccc(C(=O)O)cc3)cc2CNc2cc(Cl)cc(Cl)c2)cc1 | 18.7% | 47.2% | 58% | 41.8% | 32.3% | 46.8% | 73.1% | 53.7% | 36% | 109% | 65.4% | 43.7% | 80.1% | 80.2% | 53.3% | 38.4% | 30.6% | 60.2% | 34.5%
